Many of the other results were omitted from the sample, so hits are more common in it than they were.
ID4 binder: binders of human ID4 protein. P47928. small molecule microarray, Flag-ID4 binding, fluorescence F/B. calls only. hit rate 1.2% among 31,000. AID 624137; call rule not given here;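 further: a binder raises fluorescence above local background on the spot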
Target sequence (P47928 whole entry, looked up): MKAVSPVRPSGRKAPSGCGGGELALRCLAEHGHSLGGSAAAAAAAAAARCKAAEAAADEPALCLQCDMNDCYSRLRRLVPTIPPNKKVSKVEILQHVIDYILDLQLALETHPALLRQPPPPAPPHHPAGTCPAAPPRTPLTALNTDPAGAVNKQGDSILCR
* = called active by the depositor; i = inactive; + = active, no number.

SMILES	ID4 binder
Cc1ccc(S(=O)(=O)N2CCN(Cc3cccc(OCCO)c3)CC2)cc1	+
C[C@@H]1CN([C@@H](C)CO)C(=O)c2cc(NC(=O)CCCN(C)C)ccc2O[C@H]1CN(C)C(=O)Nc1cccc2ccccc12	+
COC(=O)c1c(NC(=S)Nc2ccc(S(=O)(=O)NC34CC5CC(CC(C5)C3)C4)cc2)sc(C(=O)N(C)C)c1C	i
Cc1cc(=O)oc2cc(OC(C)C(=O)NCC3CCCO3)ccc12 (stereo not given)	i
COc1ccc(OC)c(S(=O)(=O)N2CCC(C(=O)Nc3ccc(OC)c(Cl)c3)CC2)c1	i
COC(=O)CCC(=O)Nc1ccc(C(N)=O)cc1	i
Cc1ccc(F)cc1S(=O)(=O)N1CCN(Cc2cccc(OCCO)c2)CC1	i
CS(=O)(=O)N(CC(=O)Nc1cc(Cl)ccc1Cl)c1cc(Cl)c(Cl)cc1Cl	i
Cc1ccc(Cl)cc1NC(=O)CSc1nnc(-c2ccc([N+](=O)[O-])cc2)n1-c1ccccc1	i
CCOC(=O)CSc1nnc2c3ccccc3n(C)c2n1	i
Cc1ccc(NC(=O)CSc2nnnn2-c2ccc(Cl)c(C(=O)O)c2)cc1C	+
CNC[C@H]1Oc2ccc(NC(=O)Nc3c(C)noc3C)cc2CC(=O)N([C@@H](C)CO)C[C@H]1C	i
C[C@H](CO)N1C[C@H](C)[C@@H](CN(C)Cc2ccccc2C(=O)O)Oc2ncc(C3=CCCCC3)cc2C1=O	+
Cc1nc2nc(NCc3cccc([N+](=O)[O-])c3)[nH]n2c(=O)c1Cc1ccccc1	i
CCCn1c(SCC(=O)N2CCOCC2)nnc1-c1ccncc1	i
NC(=O)c1ccccc1NC(=O)CCCN1C(=O)c2ccccc2C1=O	i
CC(C)(C)c1ccc(C(=O)N2CCN(c3ccc([N+](=O)[O-])c(NCc4cccnc4)c3)CC2)cc1	i
COc1ccc(OC)c(NC(=O)c2c(NC(=O)c3ccccc3)sc3c2CCC(C)C3)c1 (stereo not given)	i
COC(=O)CCCCCCC(=O)Nc1ccc(NC(=O)CCCC[P+](c2ccccc2)(c2ccccc2)c2ccccc2)cc1	+
Cc1c(C(=O)C2C(=O)C(=O)N(Cc3cccnc3)C2c2cccs2)cnn1-c1ccccc1 (stereo not given)	i
COc1ccc(CN2C(=O)c3cccc4cccc(c34)C2=O)cc1S(=O)(=O)N1CCOCC1	i
C[C@@H]1CCCCO[C@H](CN(C)S(=O)(=O)c2cn(C)cn2)[C@@H](C)CN([C@H](C)CO)C(=O)c2cc(NS(C)(=O)=O)ccc2O1	i
Cc1ccc(NC(=O)c2ccco2)c(NC(=O)COc2ccccc2Cl)c1	i
CC/C=C\C/C=C\C/C=C\CCCCCCCCCC(=O)O	i
C[C@H](CO)N1C[C@H](C)[C@@H](CN(C)C(=O)Nc2ccccc2)Oc2ccc(NS(C)(=O)=O)cc2C1=O	+
SMILES	ID4 binder
O=C(N1CCOCC1)[C@@]1(Cc2ccccc2)COC(c2ccc(OCCCO)cc2)=N1	i
CNC[C@H]1Oc2ccc(NC(=O)Nc3ccc(F)cc3)cc2C(=O)N([C@@H](C)CO)C[C@H]1C	i
COc1ccc2ccc(=O)oc2c1CC(O)C(C)(C)OC (stereo not given)	i
Cc1cc(N(CC(N)=O)S(C)(=O)=O)ccc1Br	i
Cc1noc(C)c1NC(=O)N(C)C[C@H]1Oc2ccc(NC(=O)NC(C)C)cc2CC(=O)N([C@H](C)CO)C[C@H]1C	i
CC(C)(C)c1ccc(OCC(O)Cn2cnc3ccccc32)cc1 (stereo not given)	i
COc1cc(OC)cc(-c2nnc(SCc3cccc(C(=O)O)c3)o2)c1	i
COc1ccc(S(=O)(=O)N[C@@H]2CCCN(Cc3cccc(OCCO)c3)C2)cc1	i
CC/C=C\C/C=C\C/C=C\CCCCCCCC(=O)O	+
COc1ccc(-c2nc(SCC(=O)Nc3ccc(Br)c(C)c3C)n[nH]2)cc1	i
O=C(Nc1ccccc1C(=O)O)c1cccc(S(=O)(=O)Nc2ccccc2)c1	i
CCN1CCN(C(=O)C(C)N(c2ccccc2)S(C)(=O)=O)CC1 (stereo not given)	i
O=S(=O)(N[C@@H]1CCCN(Cc2ccc(OCCO)cc2)C1)c1ccc(-c2ccccc2)cc1	i
c1ccc(-c2noc(COc3cccc4ccccc34)n2)nc1	i
Cc1cc(N(CC(=O)Nc2cc(C(F)(F)F)ccc2Cl)S(C)(=O)=O)ccc1Br	i
Cc1cc(C)c(NC(=O)CN(C)S(=O)(=O)c2ccc(Cl)cc2)c(C)c1	i
O=C(CSc1nnnn1-c1cccc2ccccc12)c1ccc(O)c(O)c1	i
O=S(=O)(N[C@@H]1CCCN(Cc2ccc(OCCO)cc2)C1)c1ccc(Cl)cc1	+
Cc1ccc(-n2c(C)nnc2SCC(=O)Nc2ccc(Cl)c(C(F)(F)F)c2)cc1	i
CNC[C@@H]1Oc2ccc(NC(=O)Nc3ccc4c(c3)OCO4)cc2C(=O)N([C@H](C)CO)C[C@H]1C	+
C[C@@H]1CN([C@H](C)CO)C(=O)c2cc(C3=CCCCC3)cnc2O[C@H]1CN(C)Cc1ccc(C(=O)O)cc1	+
COc1ccc(OC)c(NC(=O)Cc2c(OC)ccc3cc(Br)ccc23)c1	i
Cc1cc(NC(=O)C(C)n2cc([N+](=O)[O-])cn2)ccc1Br (stereo not given)	i
C[C@H](CO)N1C[C@H](C)[C@@H](CN(C)Cc2cncnc2)Oc2ncc(C#Cc3ccccn3)cc2C1=O	+
C[C@@H]1CN([C@@H](C)CO)C(=O)c2cc(C#CCN(C)C)cnc2O[C@@H]1CN(C)C(=O)c1cccc(F)c1	i
SMILES	ID4 binder
CNC[C@@H]1Oc2ccc(NC(=O)Nc3cccc4ccccc34)cc2CC(=O)N([C@@H](C)CO)C[C@H]1C	+
CS(=O)(=O)N(CC(=O)Nc1ccc(C(F)(F)F)cc1)c1ccccc1Cl	i
O=C(COc1cccc(C(F)(F)F)c1)NCc1cccnc1	i
COc1cc2c(cc1NC(=O)CN(C)S(=O)(=O)c1ccc(C)cc1)oc1ccccc12	i
CNC[C@@H]1OCCCC[C@H](C)Oc2ccc(NC(=O)Nc3ccc4c(c3)OCO4)cc2C(=O)N([C@H](C)CO)C[C@@H]1C	i
Cc1ccc(NC(=O)c2ccc(CSc3nnc(-c4ccc(NC(=O)c5ccccc5Cl)cc4)n3C)cc2)cc1	i
C[C@@H]1CN([C@@H](C)CO)C(=O)CCCn2cc(nn2)CO[C@H]1CN(C)CC1CC1	i
Cc1cccnc1NC(=O)C(C)Oc1ccccc1 (stereo not given)	i
CNC[C@H]1OCCCC[C@H](C)Oc2ccc(NS(=O)(=O)c3cccs3)cc2C(=O)N([C@@H](C)CO)C[C@@H]1C	+
COCC(=O)Nc1ccc2c(c1)[C@@H]1C[C@H](CC(=O)NC3CCCC3)O[C@@H](CO)[C@@H]1O2	i
C[C@H]1CN([C@@H](C)CO)C(=O)c2cc(C3=CCCCC3)cnc2O[C@@H]1CN(C)Cc1ccccc1	i
C[C@@H]1CN([C@H](C)CO)C(=O)c2cc(NS(C)(=O)=O)ccc2O[C@H]1CN(C)C(=O)Nc1ccccc1	i
O=C(NCc1ccccn1)Nc1ccc(F)cc1F	i

Assay outcomes as filed in PubChem BioAssay.
